# In PubChem BioAssay (NCATS):
# Inconclusive results are not listed. A call without a number means that no potency is given here. Active and inactive are the calls of the source. Calls follow the shape of the dose curve; as a rule, active = well fitted inhibition curve with a large enough effect; inconclusive = small, poorly fitted or top-dose-only effect; inactive = flat fitted curve, though single readings scatter.
# Assay: P-glycoprotein substrates identified in KB-8-5-11 adenocarcinoma cell line, qHTS therapeutic library screen (AID 1346987); also: nearly all actives have a fitted effect of over 65% in size
# Settings: KB-8-5-11 (P-gp overexpressing) viability, CellTiter-Glo, 72 h; series mostly up to 44.5 µM
# How it was run: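 KB-8-5-11, a colchicine-selected P-gp-overexpressing KB-3-1 subline, was grown without colchicine for the assay. Cells were seeded at 500 cells/well, dosed in concentration-response and incubated 72 h at 37 degree C, 5% CO2. Viability was read by CellTiter-Glo luminescence.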
# Potency is read from the fitted curve at half-maximal effect.
SMILES,Potency,"activity change, negative = cytotoxicity"
CC[C@H]1CN(c2nc(N)c(C(N)=O)nc2Cl)CCN1C1CCN(Cc2ccc(Cl)cc2)CC1,inactive,–
COc1c(C(C)C)c(O)c(O)c2c1C(OC)[C@H]1OC(=O)[C@@]23CCCC(C)(C)[C@H]13 (stereo not given in full),inactive,–
CCC(C)C(=O)O[C@H]1[C@@H](OC(=O)c2ccoc2)C[C@](C)(O)[C@]23OC(C)(C)[C@H](C[C@H](OC(=O)c4ccoc4)[C@]12COC(C)=O)[C@H]3OC(C)=O (stereo not given in full),inactive,–
CC(=O)O[C@@]12CO[C@@H]1C[C@H](O)[C@@]1(C)C(=O)[C@H](O)C3=C(C)[C@@H](OC(=O)[C@H](O)[C@@H](NC(=O)OC(C)(C)C)c4ccccc4)C[C@@](O)([C@@H](OC(=O)c4ccccc4)C12)C3(C)C (stereo not given in full),0.126 µM (active),–
CC#CCC(C)[C@H](O)/C=C/[C@@H]1[C@H]2c3cccc(CCCC(=O)O)c3O[C@H]2C[C@H]1O (stereo not given in full),inactive,–
COc1ccc(CNCC(O)COc2ccc3[nH]c(=O)ccc3c2)cc1OC (stereo not given),inactive,–
CCC1C(=O)N(C)c2cnc(Nc3ccc(C(=O)NC4CCN(C)CC4)cc3OC)nc2N1C1CCCC1 (stereo not given),0.231 µM (active),–
CC(C(=O)O)c1ccc(C2CCCCC2)c2ccccc12 (stereo not given),inactive,–
C=C1CC2[C@@]3(C)C=CC(=O)C(C)(C)C3=C(O)C(=O)[C@@]2(C)C2(C(=O)OC)C(=O)C(C)OC(=O)[C@@]12C (stereo not given in full),8.93 µM (active),–
COC1CC(O[C@H]2CC[C@]3(C)C4CC[C@]5(C)C(C6=CC(=O)OC6)=CCC56OC46CC[C@@H]3C2)OC(C)C1O[C@@H]1O[C@H](CO[C@@H]2O[C@H](CO)[C@@H](O)[C@H](O)[C@H]2O)[C@@H](O)[C@H](O)[C@H]1O (stereo not given in full),3.1 µM (active),–
C[C@]12CC[C@@H]3c4ccc(OS(=O)(=O)O)cc4CC[C@H]3[C@@H]1CCC2=O,inactive,–
CO[C@H]1[C@@H](O)[C@H](N)[C@@H](O[C@H]2O[C@H]([C@H](C)N)CC[C@H]2N)[C@H](O)[C@@H]1N(C)C(=O)CN,inactive,–
CCn1c(=O)c(-c2ccc(Cl)cc2Cl)cc2cnc(Nc3ccc(N4CCNCC4)c(F)c3)nc21,20.6 µM (active),–
CC1(CO)CC2C(O)C3=C(CC(C)(O)C2C1)C(=O)OC3 (stereo not given),inactive,–
O=C(c1ccc(OC(F)F)c(C#Cc2ccccn2)c1)N1Cc2cccnc2C1,inactive,–
C=C1/C(=C/C=C2\CCC[C@]3(C)[C@@H]([C@H](C)CC[C@@H](O)C(C)(C)O)CC[C@@H]23)C[C@@H](O)C[C@@H]1O,inactive,–
CCC(CC)C(=O)OC12C(OC(=O)C(C)C)C(C)C3(O)C(C=C(CO)CC4(O)C(=O)C(C)=CC43)C1C2(C)C (stereo not given),inactive,–
O=C(O)[C@@H](O)[C@H](O)[C@H](O)[C@@H](O)C(=O)O (tested in a mixture with another compound),inactive,–
CCC(CC)Nc1nc(C)c(-c2ccc(OC(F)(F)F)cc2OC)nc1OC,inactive,–
Cc1cc(NC(=O)NCCN2CCC(O)(Cc3ccccc3)CC2)c2ccccc2n1,inactive,–

SMILES,Potency,"activity change, negative = cytotoxicity"
CCNC(=O)Nc1ccc(-c2nc3c(c(N4CCOCC4C)n2)CCN(C2COC2)C3)cc1 (stereo not given),1.84 µM (active),–
Cc1cc(N2CCOCC2)ccc1Nc1nc(NC2CCCCC2)c2[nH]cnc2n1,1.3 µM (active),–
Cc1cc(NC(=O)c2cccc(NC(=O)/C=C/CN(C)C)c2)ccc1Nc1nccc(-c2cccnc2)n1,inactive,–
CC(C)(O)C1CC(=O)C2(C)C(CCC3(C)C(c4ccoc4)OC(=O)C4OC432)C12CCC(=O)OC2 (stereo not given),inactive,–
COc1ccccc1C(=O)Nc1cc2c(cc1N1CCCC1)n(C)c(=O)n2C,18.4 µM (active),–
C=C1C(=O)O[C@@H]2C[C@]3(C)[C@@H](CCC(C)O)[C@@H]3C[C@H]12 (stereo not given in full),inactive,–
CCC(C)(C)OC(=O)N[C@@H](Cc1c[nH]c2ccccc12)C(=O)N[C@@H](CCSC)C(=O)N[C@@H](CC(=O)O)C(=O)N[C@@H](Cc1ccccc1)C(N)=O,inactive,–
CNC(=O)c1ccc2c(c1)CCO[C@H]2CCN1CCN(c2ccc(OC)cc2)CC1,inactive,–
O=C[C@H](O)[C@@H](O)[C@H](O)[C@H](O)CO,inactive,–
C[C@H](Nc1ncnc2nc[nH]c12)c1cc2cccc(Cl)c2c(=O)n1-c1ccccc1,inactive,–
CN(C)CCOC(C)(c1ccccc1)c1ccc(Cl)cc1 (stereo not given),16.4 µM (active),–
Cc1sc2c(c1C)C(c1ccc(Cl)cc1)=N[C@H](CC(=O)NCCCCNC(=O)COc1cccc3c1C(=O)N([C@H]1CCC(=O)NC1=O)C3=O)c1nnc(C)n1-2,inactive,–
CCCCCCCCCCCCCCCC(=O)O[C@@H]1CC(C)=C(/C=C/C(C)=C/C=C/C(C)=C/C=C/C=C(C)/C=C/C=C(C)/C=C/C2=C(C)C[C@@H](OC(=O)CCCCCCCCCCCCCCC)CC2(C)C)C(C)(C)C1,inactive,–
CC(=O)C=C=C1C(C)(C)CC(O)CC1(C)O[C@@H]1O[C@H](CO[C@H]2OC[C@](O)(CO)[C@H]2O)[C@@H](O)[C@H](O)[C@H]1O (stereo not given in full),inactive,–
CC[C@H]1OC(=O)[C@H](C)[C@@H](O[C@H]2C[C@@](C)(OC)[C@@H](O)[C@H](C)O2)[C@H](C)[C@@H](O[C@@H]2O[C@H](C)C[C@H](N(C)C)[C@H]2O)[C@](C)(O)C[C@@H](C)[C@@H]2N[C@@H](COCCOC)O[C@@H]([C@H]2C)[C@]1(C)O,inactive,–
C/C=C(/C)C(=O)O[C@@H]1C[C@@H](OC(=O)CC(C)C)C2(C)C3C(=O)C=C(C)C2C3C1(C)C (stereo not given in full),inactive,–
C/C=C(/C)C(=O)OC1CC(C)(C)CC2C3=CCC4C5(C)CCC(O[C@@H]6O[C@H](C(=O)O)[C@@H](O)[C@H](O)[C@H]6O[C@@H]6O[C@H](CO)[C@H](O)[C@H](O[C@@H]7OC[C@H](O)[C@H](O)[C@H]7O[C@@H]7O[C@H](CO)[C@@H](O)[C@H](O)[C@H]7O)[C@H]6O)C(C)(C)C5CCC4(C)C3(C)C(O)C(O)C12CO (stereo not given in full),–,-17.3% [at 9.29 µM] (inactive)
O=C(Nc1ccccc1Cl)c1cnc2ccc(C3CCNCC3)cn12,inactive,–
CCc1cc(C(N)=O)ccc1-n1nc(C(C)C)c2c(-n3cnc(-c4cnn(C)c4)c3)ccnc21,3.66 µM (active),–
CC(=O)O[C@H]1C[C@@H]2CC[C@@H]3[C@H](CC[C@@]4(C)[C@H]3C[C@H](N3CC[N+](C)(C)CC3)[C@@H]4OC(C)=O)[C@@]2(C)C[C@@H]1N1CC[N+](C)(C)CC1,inactive,–
